Bioassay records (PubChem)
Compounds with a hit are over-represented: about 11% of the library has one in this group of screens.
HP1b chromo inh: inhibitors of HP1-beta chromodomain binding to methylated histone tails; AlphaScreen HP1-beta / biotin-H3K9me3 peptide binding; AID 540317; Potency, µM (top dose mostly 114 µM), for inactives: at the top dose activity change, negative = inhibition, usual class: inhibitors; 390,000 tested, 0.56% active; also: nearly all actives have a fitted effect of over 70% in size
Target sequence (P83916 whole entry, looked up): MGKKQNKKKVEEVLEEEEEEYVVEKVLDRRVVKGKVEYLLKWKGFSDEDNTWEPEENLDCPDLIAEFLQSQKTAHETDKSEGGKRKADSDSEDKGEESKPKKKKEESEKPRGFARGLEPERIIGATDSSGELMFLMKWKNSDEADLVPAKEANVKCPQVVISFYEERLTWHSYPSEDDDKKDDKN
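Compound inhibition of the preformed complex between 50 nM HP1-beta and 50 nM biotinylated H3K9me3 peptide was read by AlphaScreen. Buffer was PBS pH 7.4 with 0.01% Tween-20. Incubations ran 30 min at room temperature, with 10 ug/mL donor/acceptor beads.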
L3MBTL1 inh: blocks human L3MBTL1 | Q9Y468 | AID 485360 | AlphaScreen L3MBTL1–H3K9me1 peptide binding | Potency, µM (series often up to 57.1 µM), without a hit: at the top dose activity, negative = inhibition, actives largely listed as inhibitors | 230,000 tested, 0.66% active; also: % is scaled to controls: 0 for no effect and ±100 for the full control effect; nearly all actives have a fitted effect of over 60% in size
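L3MBTL1 (50 nM) pre-complexed 30 min with biotinylated H3(1-15)K9me1 peptide (75 nM), then compounds added for 30 min at room temperature; AlphaScreen streptavidin donor/nickel chelate acceptor beads (10 ug/mL final) read after 30 min dark incubation.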
G9a inh: G9a (human) methyltransferase inhibition. G9a H3K9 monomethylation, AlphaScreen, 2 h. Potency, µM (highest dose often 102 µM), without a hit: at the highest dose activity, negative = inhibition, actives largely listed as inhibitors. 350,000 tested, 8.8% active. AID 504332; also: % is scaled to controls: 0 for no effect and ±100 for the full control effect; nearly all actives have a fitted effect of over 75% in size
Target sequence (Q96KQ7 913-1193 limits assumed): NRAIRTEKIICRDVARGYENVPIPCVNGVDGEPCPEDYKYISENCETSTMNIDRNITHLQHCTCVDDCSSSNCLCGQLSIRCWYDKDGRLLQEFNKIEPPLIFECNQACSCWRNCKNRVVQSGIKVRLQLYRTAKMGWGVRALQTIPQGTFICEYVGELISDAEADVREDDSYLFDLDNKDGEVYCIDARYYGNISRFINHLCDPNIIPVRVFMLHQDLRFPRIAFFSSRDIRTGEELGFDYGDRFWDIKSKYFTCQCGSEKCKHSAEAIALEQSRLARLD
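Step 1: enzyme (final 20 nM) with compound, 15 min RT. Step 2: substrate peptide 500 nM and SAM 20 uM, 2 h RT. Step 3: anti-H3K9me1 antibody and AlphaScreen beads, 10 min, then plate read.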
JMJD2A Tudor: blocks the human JMJD2A Tudor domain; Potency, µM (top dose mostly 114 µM), inactives show at the highest dose activity change, negative = inhibition, hits mostly inhibitors; AID 504339; AlphaScreen JMJD2A-Tudor / H3K4me3 peptide binding; O75164; 390,000 tested, 4.4% active; also: % is scaled to controls: 0 for no effect and ±100 for the full control effect; nearly all actives have a fitted effect of over 50% in size
BAZ2B block: BAZ2B (human) inhibition; Q9UIF8; AlphaScreen BAZ2B-H3K14Ac peptide displacement; Potency, µM (titrated, usually from 114 µM), for inactives: at the top dose activity change, negative = inhibition, actives largely listed as inhibitors; 360,000 tested, 4.4% active; also: % is scaled to controls: 0 for no effect and ±100 for the full control effect; nearly all actives have a fitted effect of over 60% in size
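AlphaScreen displacement: compounds (up to 110uM) incubated 30 min at room temperature with a preformed 50 nM BAZ2B/50 nM biotinylated H3K14Ac peptide complex in PBS pH 7.4 with Tween-20. Donor and acceptor beads at 10 ug/mL final added, 20 min light-protected before reading.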
An asterisk follows results filed as active; ? = inconclusive; / = not tested or not shown; [ ] = remark or other dose. Calls follow the shape of the dose curve; as a rule, active = well fitted inhibition curve with a large enough effect; inconclusive = small, poorly fitted or top-dose-only effect; inactive = no such curve, though single readings can be large or run the other way. Potency is read from the fitted curve at half-maximal effect.

SMILES	HP1b chromo inh	L3MBTL1 inh	G9a inh	JMJD2A Tudor	BAZ2B block
O=C(O)c1nccnc1C(=O)Nc1ccc(S(=O)(=O)N2CCOCC2)cc1	2%	-3%	45µM*	?	-16%
CCOC(=O)C1=C(N)n2c(s/c(=C\c3ccco3)c2=O)=C(C(=O)OCC)C1c1ccco1 (centres undefined)	-18%	-3%	?	?	7.9µM*
CC(C)(Oc1ccc(Cl)cc1)C(=O)Nc1nc2ccc(S(C)(=O)=O)cc2s1	-10%	/	11µM*	-31%	-4%[57.1 µM]
CCOC(=O)C1=C(c2ccccc2)NC(SC)=C(C#N)C1c1ccco1 (centres undefined)	40%	5%	45µM*	?	-33%
Nc1nc(CN2CCN(Cc3ccccc3)CC2)nc(N2CCCc3ccccc32)n1	14%	-20%	/	-21%	?
Cc1ccc(CN2CCNC(=O)C2CC(=O)N(C)C2CCCCC2)o1 (centres undefined)	5%	1%	-9%[12.7 µM]	-32%	-11%
Cc1ccc(-n2c(-c3cn(C)nc3C)n[nH]c2=S)cc1	/	/	?	/	-20%
CN(C)c1ccc(CN(C)C2CCCCC2)cc1	1%	/	50µM*	-31%	?
CC12CC3CC(C)(C1)CC(C(=O)Nc1nn[nH]n1)(C3)C2	6%	6%	35µM*	20µM*	?
O=C(N/C=N/O)C1=NOC(CNc2ncc(C(F)(F)F)cc2Cl)C1 (centres undefined)	11%	/	45µM*	-4%	-10%
COc1ccc(CNc2ccnc(-c3ccccc3CN(C)C)n2)c(OC)c1	/	/	9%[0.501 µM]	/	/
COc1ccc(NC(=O)COc2ccc(S(=O)(=O)NC3CCCCC3)cc2)c(OC)c1	39%	/	6%[59 µM]	0%	2%[57.1 µM]
COc1ccc(CN2CCCC(C(=O)N(C)Cc3ccccc3)C2)cc1OC (centres undefined)	?	-2%	10µM*	0.89µM*	?
O=C(Nc1ccc(S(=O)(=O)NC2=NCCCCC2)cc1)C1COc2ccccc2O1 (centres undefined)	22%	/	-23%[12.7 µM]	-19%	-14%
C(=N\N1CCOCC1)/c1nc(-c2ccccc2)n2ccccc12	6%	-11%	18µM*	-30%	?
COc1ccc(/C=N/N=C2/NC(=O)C(CC(=O)O)S2)cc1OS(=O)(=O)c1ccccc1 (centres undefined)	34%	-5%	?	-5%	-29%
COc1cc(/C=C2\SC(=S)N(NC(=O)c3ccc(O)c(OC)c3)C2=O)ccc1O	50µM*	/	35µM*	56µM*	35µM*
CCc1nnc(NS(=O)(=O)c2ccc(NC(=S)NC(=O)/C=C/c3ccc(OC)cc3)cc2)s1	?	-15%	50µM*	32µM*	?
CC[C@H](C)NC(=O)c1ccc(Cn2c(=S)[nH]c3c([nH]c4ccc(OC)cc43)c2=O)cc1	-1%	?	56µM*	?	71µM*
Cc1cccc(NC(=O)c2ccc(-c3nc(CSc4ccccc4)c(C)o3)cc2)c1C	27%	/	-7%[59 µM]	-19%	-10%
O=C(O)c1ccc(-c2ccc(/C=c3/sc4nc5ccccc5n4c3=O)o2)cc1Cl	18µM*	/	5µM*	20µM*	40µM*
O=C(O)CCn1nnc2ccccc21	20%	13%	/	-18%	2%
CCOC(=O)C(=NC1CCCCC1)NNc1cccc(C(F)(F)F)c1	3%	-5%	50µM*	-36%	-27%
COCCn1c(NC(=S)NC(=O)C2CC2)cc(=O)[nH]c1=O	12%	-6%	?	1µM*	?
CCOC(=O)c1c(S(=O)(=O)N2CCCC(C(=O)Nc3cccc(Cl)c3)C2)c(C)n(C)c1C (centres undefined)	4%	/	-19%[59 µM]	-31%	-2%
SMILES	HP1b chromo inh	L3MBTL1 inh	G9a inh	JMJD2A Tudor	BAZ2B block
Cc1nn(C)c(-c2n[nH]c(=S)n2-c2ccccc2)c1Cl	19%	8%	3.2µM*	35µM*	3%
O=[N+]([O-])c1ccc(OCCOCCOc2ccc([N+](=O)[O-])cc2)cc1	13%	/	-8%[59 µM]	-12%	-4%
S=c1[nH]nc(Nc2cccc3ccccc23)s1	40µM*	-18%	0.32µM*	18µM*	?
Cc1ccc(-c2nc(C(=O)NCc3ccccc3Cl)c3n2CCCCC3)cc1	-5%	/	-9%[59 µM]	-18%	-32%
O=S(=O)(c1cnc2ccccc2c1)N1CCN(c2nc(-c3cccs3)nc3ccccc23)CC1	31%	/	/	-18%	/
C=C1CC2C(=O)N(Cc3ccccc3)C(C(=O)O)C1N2C(=O)OC(C)(C)C (centres undefined)	17%	/	/	-17%	/
CC(NCCCOc1cccc2ccccc12)c1ccccc1 (centres undefined)	?	-2%	11µM*	22µM*	?
CN(C)c1ccc(C(CNS(=O)(=O)c2ccc(F)cc2)N2CCc3ccccc32)cc1 (centres undefined)	?	/	14µM*	20µM*	10µM*
Cc1ccc2nc(-c3ccc(NC(=S)NC(=O)C(C)C)cc3)sc2c1	25%	/	5%[2.33 µM]	-10%	5%
N.N.O=C(O)C1(C(=O)O)CCC1.[Pt+2]	/	/	0.28µM*	/	/
CCOc1ccccc1C(=O)OCC(=O)Nc1ccc(N2CCCCC2)cc1	?	/	?	-50%[57.1 µM]	4%
CCCCC(=O)Nc1cc(Cl)ccc1C(=O)O	46%	-2%	25µM*	5%	?
CC(=O)C1=C(C)NC(SCc2cccc3ccccc23)=C(C#N)C1c1ccco1 (centres undefined)	37%	-1%	32µM*	10µM*	-8%
CC(C)c1c(O)ccc2c1CCC1[C@@](C)(C=O)CCC[C@@]21C (some centres undefined)	/	/	-3%[2.33 µM]	/	/
Clc1ccccc1CSc1nc2ccncc2[nH]1	-1%	/	45µM*	-20%	9%
O=C(/N=C1/c2ccccc2CN1c1ccccc1)Nc1ccccc1	34%	-1%	12%[59 µM]	-13%	-12%
CCOC(=O)c1c(C)[nH]c(N=Nc2ccc(C)cc2C)c1C	22µM*	?	45µM*	50µM*	14µM*
CCOC(=O)c1noc2nc(C)n(Cc3cccc([N+](=O)[O-])c3)c(=O)c12	49%[57 µM]	/	0%[59 µM]	-5%	18%
O=C(NN1C(=O)/C(=C/c2cccs2)SC1=S)c1cccnc1	20%	-6%	50µM*	-23%	-31%
Cc1cccc(Cl)c1NNC(=O)Nc1c([N+](=O)[O-])c(C)nn1C	0%	/	16µM*	-19%	-13%
CCN1CCN(CC(=O)Nc2cc(S(=O)(=O)N3CCCCC3)ccc2Cl)CC1	?	-15%	/	22µM*	/
COc1ccccc1NS(=O)(=O)c1ccc2c(c1)CCC(=O)N2	/	/	/	7%	/
C/C(=N\NC(=O)c1ccncc1)c1cccnc1	21%	/	?	-2%	?
COc1cc(/C=C/c2[nH]c(=O)[nH]c(=O)c2[N+](=O)[O-])cc([N+](=O)[O-])c1O	-8%	/	45µM*	?	56µM*
CN(Cc1ccccc1)C(=O)c1cccc(NC(=O)c2nsc3ccccc23)c1	35%[57 µM]	/	-28%[59 µM]	-11%	0%
